# Bioassay records (PubChem)
# Only some compounds are listed: those with a hit (about 12% of all), similar ones and a draw of the others.
# HP1b chromo inh: blocks HP1-beta chromodomain binding to methylated histone tails. AlphaScreen HP1-beta / biotin-H3K9me3 peptide binding. 390,000 tested, 0.56% active. Potency, µM (series often up to 114 µM), usual class: inhibitors; also: nearly all actives have a fitted effect of over 70% in size
# Target sequence (P83916 whole entry, looked up): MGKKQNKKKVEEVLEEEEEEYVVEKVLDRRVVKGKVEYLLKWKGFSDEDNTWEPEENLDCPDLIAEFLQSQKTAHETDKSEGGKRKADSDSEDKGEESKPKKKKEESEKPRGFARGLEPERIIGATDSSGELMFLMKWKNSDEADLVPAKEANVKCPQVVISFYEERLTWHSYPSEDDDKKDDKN
#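 AlphaScreen: HP1-beta (50 nM) preformed 30 min with biotin-H3(1-18)K9me3 peptide (50 nM) in PBS pH 7.4, 0.01% Tween-20. Compound added for 30 min at RT, then streptavidin donor/nickel chelate acceptor beads (10 ug/mL) for 30 min.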
# L3MBTL1 block: blocks human L3MBTL1; AlphaScreen L3MBTL1–H3K9me1 peptide binding; Potency, µM (series often up to 57.1 µM), actives largely listed as inhibitors; 230,000 tested, 0.66% active; AID 485360; also: nearly all actives have a fitted effect of over 60% in size
#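 AlphaScreen proximity signal between nickel-chelate acceptor and streptavidin donor beads (final 10 ug/mL) reports binding of 50 nM L3MBTL1 to 75 nM biotin-H3 K9me1 peptide; complex incubated with compounds 30 min at room temperature; cefsulodin titration as control.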
# BAZ2B block: BAZ2B (human) inhibition; Q9UIF8; AlphaScreen BAZ2B-H3K14Ac peptide displacement; Potency, µM (top dose mostly 114 µM), hits mostly inhibitors; 360,000 tested, 4.4% active; AID 504333; also: nearly all actives have a fitted effect of over 60% in size
#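 AlphaScreen displacement of biotin-H3(5-23)K14Ac peptide (50 nM final) from BAZ2B (50 nM final) in PBS pH 7.4, 0.01% Tween-20; complex preformed 30 min RT, then compounds (top 110 uM) 30 min RT, beads 20 min dark.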
# JMJD2A Tudor: JMJD2A Tudor domain (human) inhibition; AlphaScreen JMJD2A-Tudor / H3K4me3 peptide binding; Potency, µM (titrated, usually from 114 µM), most hits filed as inhibitors; 390,000 tested, 4.4% active; AID 504339; also: nearly all actives have a fitted effect of over 50% in size
# G9a block: inhibitors of human histone lysine methyltransferase G9a | 350,000 tested, 8.8% active | Potency, µM (top dose mostly 102 µM), hits mostly inhibitors | G9a H3K9 monomethylation, AlphaScreen, 2 h | Q96KQ7 | AID 504332; also: nearly all actives have a fitted effect of over 75% in size
# Target sequence (Q96KQ7 913-1193 limits assumed): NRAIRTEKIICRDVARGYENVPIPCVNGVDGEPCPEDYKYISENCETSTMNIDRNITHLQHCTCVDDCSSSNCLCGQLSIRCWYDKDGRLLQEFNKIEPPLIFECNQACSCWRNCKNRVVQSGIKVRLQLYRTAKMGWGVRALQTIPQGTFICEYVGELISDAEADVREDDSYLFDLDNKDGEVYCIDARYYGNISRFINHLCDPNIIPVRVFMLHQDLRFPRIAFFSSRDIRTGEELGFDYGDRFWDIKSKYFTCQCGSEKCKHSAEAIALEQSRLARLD
#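 Methyltransferase reactions run at room temperature for 2 h (20 nM enzyme, 500 nM biotin-H3K9 peptide, 20 uM SAM) after a 15 min compound preincubation; product detected by AlphaScreen beads and anti-H3K9me1 antibody.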
# Sfp PPTase inh: blocks B. subtilis Sfp PPTase activity. Q9F4F7. Biochemical Sfp PPTase activity, qHTS. Potency, µM, hits mostly inhibitors. 310,000 tested, 3.5% active;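 also: the enzyme is Sfp with the accession as filed and its product quenches rhodamine fluorescence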
#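 Compounds were incubated with enzyme (final 15 nM) for 15 min at room temperature before substrate addition started the reaction. Fluorescence at 525 nm excitation, 598 nm emission was recorded immediately and after 30 minutes.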
# Numbers stand for hits; - = inactive; ? = inconclusive; . = no result shown; [ ] = dose if it differs, or a comment. Calls follow the shape of the dose curve; as a rule, active = well fitted curve in the direction sought with a large enough effect; inconclusive = small, poorly fitted or top-dose-only effect, or another doubt; inactive = no such curve, though single readings can be large; an effect the other way counts as inactive or inconclusive.
SMILES,HP1b chromo inh,L3MBTL1 block,BAZ2B block,JMJD2A Tudor,G9a block,Sfp PPTase inh
Nc1nc(Nc2ccccc2F)sc1C(=O)c1ccccc1,-,.,44.7µM,?,-[0.501 µM],-
NC(=O)c1cnn2c(C(F)(F)F)cc(-c3ccccc3)nc12,-,.,-,-,-,-
Cc1ccc(/C=N/N2CCN(C3c4ccccc4-c4ccccc43)CC2)s1,-,-,-,-,79µM,-
Cc1ccc(C)c(OCC(=O)Nc2ccc(N3CCOCC3)cc2N2CCOCC2)c1,-,-,?,?,?,.
O=C(c1ccccc1F)N1CCN(CC2CC3C=CC2C3)CC1 (centres undefined),?,-,56.2µM,3.98µM,?,-
CCOCCCNC(=O)CN1C(=O)c2c(c3ccccc3n2C)C1c1ccc(OC)cc1 (centres undefined),-,.,?,-,-,.
Cc1cc(C(F)F)n2nc(C(=O)Nc3ccc(C(C)C)cc3)nc2n1,-,.,-,-,-,.
COc1ccc2[nH]c(C)c(CCN(Cc3cccs3)C(=S)Nc3cccc(F)c3)c2c1,-,-,?,?,?,40µM
Cc1ccc(NC(=O)CN2C(=O)CSc3ccc(S(=O)(=O)N(C)C)cc32)c(C)c1,-,.,-,-,-,.
OC1CCN(Cc2ccc3ccccc3c2)CC1,?,-,?,3.5µM,11µM,-
CCCn1c(=S)[nH]c2cc(C(=O)NCC3CCCO3)ccc2c1=O (centres undefined),-,-,-,-,10µM,-
CCNC(=O)NC(=O)C(C)Sc1nnc(COc2ccccc2Cl)o1 (centres undefined),-,.,?,?,18µM,-
CCCCn1c(SCC(=O)Nc2nnc(C)s2)nnc1-c1ccoc1C,-,-,-,-,-,-
C=CCN1c2ccccc2[C@]23C[C@@H](C(=O)OC)N(S(=O)(=O)c4cccs4)C2=NC(C(=O)OC)=C(C(=O)OC)[C@H]13,.,.,.,.,.,-
CCOC(=O)N1CCC(NC(=O)c2cnn(-c3ccc(C)cc3)c2C2CCN(C(=O)OC(C)(C)C)CC2)CC1,-,.,-,-,-,.
Cc1ccc(C)c(NC(=O)CN2C(=O)CCc3ccccc32)c1,-,.,79.4µM,?,?,.
CSc1nsc(NC(=O)OCc2ccc(Cl)cc2)n1,-,-,-,-,.,-
O=C(Nc1cc(C(F)(F)F)ccc1Cl)c1cc(S(=O)(=O)NCc2ccccc2)ccc1F,-,.,-,-,-,.
Cc1cc(C)nc(NS(=O)(=O)c2ccc(N=Cc3c(C)[nH]n(-c4ccccc4)c3=O)cc2)n1,-,-,-,79.4µM,-,-
C=CCNCCCCOc1ccc(Br)cc1C,?,-,79.4µM,2.51µM,2.51µM,?
CCOC(=O)/C=C1\CN(C(C)c2ccccc2)S(=O)(=O)c2ccccc21 (centres undefined),-,-,-,79µM,18µM,-
CCN1CC2=C(OC(N)=C(C#N)C2c2cccs2)/C(=C\c2cccs2)C1 (centres undefined),?,.,35µM,?,45µM,?
Cc1ccc(NC(=O)C2=C(O)c3sccc3N(C)S2(=O)=O)cc1,-,-,-,?,-[12.7 µM],-
O=C(CSc1ccc2nnc(-c3ccc(F)cc3)n2n1)NCc1ccco1,-,?,-,-,8.9µM,-
Cn1c(=O)c2c(-c3ccccc3Br)n(C(C)(C)C)cc2n(C)c1=O,-,.,79µM,-,-,.
SMILES,HP1b chromo inh,L3MBTL1 block,BAZ2B block,JMJD2A Tudor,G9a block,Sfp PPTase inh
COC(=O)C1=C(C(=O)OC)[C@@H]2N(C)c3ccc(OC)cc3[C@@]23C[C@@H](C(=O)OC)N(C(=O)NCCBr)C3=N1,-,.,.,?,.,.
Nc1ccc2oc(-c3ccccc3Cl)cc(=O)c2c1O,-,-,?,?,71µM,-
COC(=O)c1ccc2nc(C)c(C)nc2c1,-,-,-,-,-,-
C/[N+]([O-])=C\CC(=O)c1ccc(-c2ccccc2)cc1,-,-,-,32µM,14µM,-
COc1ccc(CCNC(=O)CSc2nnc(Cc3csc(N)n3)n2C)cc1OC,-,-,22µM,50µM,-,-
CCOC(=O)C1(CCOC)CCN(Cc2ccncc2)CC1,-,-,-,-,50µM,-
N#CC1=C2SCN(Cc3ccco3)CN2C(=O)CC1c1c(F)cccc1Cl (centres undefined),?,.,-,14µM,1.6µM,2.8µM
Cc1cccc(S(=O)(=O)c2c(N)n(/N=C/c3ccccc3)c3nc4ccccc4nc23)c1,-,.,-,-,-,-
CC(C)Nc1nc2c(-c3cccc(Br)c3)nnn2c2ccccc12,-,.,-,-,-,.
CCc1c(CN2CCN(c3cccc(C)c3C)CC2)csc1C,-,.,-,-,-,.
CCCn1c(-c2ccc(F)cc2)nc2c(NCCN3CCCC3)nc(C)nc21,.,.,.,.,.,-
CC(OC(=O)C1=COCCO1)C(=O)NC1(C#N)CCCCC1 (centres undefined),-,-,.,-,.,.
CC(=O)c1ccc(N2CCN(c3nc4ccccc4c4nc(-c5cccc(C)c5)nn34)CC2)cc1,-,.,-,-,-,.
CCc1cccc(NS(=O)(=O)c2c(C)nc3scc(C)n3c2=O)c1,-,.,-,-,28.2µM,-
Cc1ccc(/C=N/Nc2nnc(Cc3ccccc3)c(=O)[nH]2)o1,-,-,?,-,-,-
Cc1ccc(Cl)cc1NCc1nnc2n1CCCCC2,-,.,-,-,-,.
Cc1csc(NC(=O)c2ccc(C)c([N+](=O)[O-])c2)n1,-,-,?,-,10µM,?
O=C(c1nc2ccc(Cl)cn2c1CN1CCCC1)N1CCc2ccccc2C1,-,.,?,?,79µM,-
Cc1cc(C)c2oc(-c3cccc(NC(=O)c4ccco4)c3)nc2c1,-,.,-,-,-,.
Cc1cccc(C(=O)NCC(=O)OCCOc2ccccc2Cl)c1,-,-,-,-,-[2.33 µM],.
Clc1ccc2c(c1)NC(c1ccncc1)=NC(c1cccs1)=N2,-,.,?,?,28µM,.
Cn1cc(C(=O)NCCc2ccc(Cl)cc2)c(=O)c2cc(S(=O)(=O)N3CCCCC3)ccc21,-,.,.,-,-,.
COc1ccccc1CNCc1cc(Br)ccc1OC,-,.,56.2µM,?,8.91µM,63.1µM
Cc1ccc2scc(N3CCN(c4ccc(F)cc4)CC3)c(=O)c2c1,-,.,?,?,-,.
S=c1[nH]nc(C2CCCCC2)n1/N=C/c1ccccc1Cl,?,.,?,22µM,2.2µM,63µM
O=C(CCc1ccccc1)Nc1nc2c(F)cc(F)cc2s1,-,.,-,-,-,35.5µM
CCOC(=O)[C@H](CCc1ccccc1)N[C@@H](C)C(=O)N1[C@H](C(=O)O)C[C@H]2CCC[C@@H]21,.,.,.,.,-[12.7 µM],-
